Screen size: about 280,000 compounds; about 100 (0.036%) were called active. A call without a number means that no potency is given here. About 11% were inconclusive and are not listed. Only a selection was taken, and actives are over-represented in it overall. A number with no mark means an inactive call. The call rests on the fitted dose curve; in most records, active means well fitted inhibition curve with a large enough effect in the signal ratio, with a control signal flat (not every such curve was filed as active); inconclusive means small, poorly fitted or top-dose-only effect, or effect the other way, or a change in a side signal; inactive means no such curve, though single readings can be large or run the other way; the % refers to the signal ratio.
Biological target: Muscleblind-like protein 1 (Homo sapiens) (UniProt Q9NR56)
Experiment: qHTS Assay for Inhibitors of MBNL1-poly(CUG) RNA binding
Details: TR-FRET MBNL1-His/biotin-(CUG)12 binding, 665/545 ratio; series mostly up to 57.5 µM
Excerpt: NIH Chemical Genomics Center [NCGC] NIH Molecular Libraries Probe Production Centers Network [MLPCN] MLPCN Grant: R03 MH087421-01 Assay Submitter (PI): Charles Thornton NCGC Assay Overview: Expanded CTG repeats in the 3' untranslated region of the DM protein kinase (DMPK) gene causes type I myotonic dystrophy (DM1). DM1 is a multi-systemic disease with a prevalence of 1/7000. Clinical features include myotonia, progressive muscle weakness and wasting, cardiac arrhythmia, insulin resistance, hypersomnolence, cataracts, and other symptoms. The pathogenic effect of expanded CTG repeats stems from deleterious effects of the mutant transcript. CUGexp mRNA accumulates in nuclear foci and sequesters proteins of the muscleblind family, of which MBNL1 is the most common family member in skeletal muscles. The binding interaction between MBNL1 and CUGexp tracts leads to deregulation of alternative splicing and is therefore a key molecular step in the pathogenesis of DM1. To target this binding interaction, we optimized a protein-RNA binding assay in 1536-well format for identification of small molecule inhibitors of biotinylated (CUG)12 and his-tagged MBNL1 binding. Protein-RNA complex of MBNL1-His and Biotin-(CUG)12 captures the detection reagents terbium-labeled anti-His antibody and streptavidin conjugated XL665. This brings the terbium label within close proximity to XL665 to allow time-resolved fluorescence resonance energy transfer (TR-FRET). Inhibitors of MBNL1-(CUG)12 binding will disrupt TR-FRET.
NCGC Assay Protocol Summary: This is a TR-FRET binding assay with MBNL1-His and Biotin-(CUG)12 RNA. The assay uses a ratiometric measurement. In the presence of MBNL1-(CUG)12 complex, the excitation energy is transferred to the XL665 acceptor label, causing emission at 665nm, while the 545nm donor signal […]. Data were normalized to the controls for basal activity (buffer only) and 100% activity (with MBNL1-(CUG)12). […] The final titration was 92 nM to 58 uM. (3) Add 1 ul of terbium labeled anti-His antibody (0.055 ng/ul final concentration) (4) Add 1 ul of streptavidin-XL665 (5 nM final concentration) (5) Incubate 60 min at room temperature (6) Detect the assay plate in a EnVision plate reader (PerkinElmer) with Ex=340 nm, Em1=665 nm and Em2=545 nm. Keywords: mytonic dystrophy type I, DM1, muscleblind like 1, MBNL1, CUG expansion, protein-RNA binding inhibitor, high throughput screening, MLSMR, MLSCN, NIH Roadmap, qHTS and NCGC
Potency means the concentration at half of the fitted maximal effect.

Sequence of Muscleblind-like protein 1 (Homo sapiens) (Q9NR56 whole entry, looked up): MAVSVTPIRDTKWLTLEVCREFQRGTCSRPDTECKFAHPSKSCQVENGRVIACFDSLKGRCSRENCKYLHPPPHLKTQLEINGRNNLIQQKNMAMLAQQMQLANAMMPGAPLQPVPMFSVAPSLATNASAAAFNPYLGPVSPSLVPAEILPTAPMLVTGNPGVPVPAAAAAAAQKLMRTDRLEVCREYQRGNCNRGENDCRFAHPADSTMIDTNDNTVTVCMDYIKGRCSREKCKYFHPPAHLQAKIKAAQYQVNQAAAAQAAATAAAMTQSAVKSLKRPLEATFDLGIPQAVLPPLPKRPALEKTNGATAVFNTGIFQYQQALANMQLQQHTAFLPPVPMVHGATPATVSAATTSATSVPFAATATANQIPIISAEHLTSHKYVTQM

SMILES | Potency | activity change, negative = inhibition
CCOC(=O)C1(CCOC)CCN(Cc2cc3ccccc3s2)CC1 | – | inactive
O=C1CCN(Cc2ccccc2)CCN1[C@H](CSc1ccccc1)c1ccccc1 | – | inactive
CCCCc1nc2cc(C(=O)N3CCCCC3CCO)ccc2o1 (stereo unspecified) | – | inactive
O=C(Nc1ccncc1)Nc1ccc(F)cc1 | – | inactive
CN(CC1CCCO1)S(=O)(=O)c1ccc(C(=O)Nc2ccc(F)cc2)cc1 (stereo unspecified) | – | inactive
Cc1cc(C)c(NC(=O)CN2CCCCCC2)c(C)c1 | – | inactive
COc1ccccc1CCNC(=O)c1c(C)nn(CC(C)C)c1Cl | – | inactive
COc1ccc(CN(C)C(=O)Cc2ccsc2)c(OC)c1OC | – | inactive
CC(=O)c1cc2c(cc1NC(=O)Cn1nc(-c3ccc(F)cc3)ccc1=O)OCO2 | – | inactive
Cc1cc(=O)[nH]c(Nc2cccc(Br)c2)n1 | – | inactive
COc1ccc(N2CCN(C(=O)Cn3cnc4sc(C)c(S(=O)(=O)N5CCOCC5)c4c3=O)CC2)cc1 | – | inactive
COc1ccc(CNS(=O)(=O)c2ccc(NC(=O)N3CCCCC3)cc2)cc1 | – | inactive
COc1cccc(Cn2cc(/C=N/NC(=O)c3cc(O)cc(O)c3)c3ccccc32)c1 | – | inactive
CCCOc1ccc(C2=CSC3=NCCN23)cc1Cl | – | inactive
C=CCSc1nc2c(c(=O)[nH]c(=O)n2C)n1Cc1ccccc1 | – | inactive
COc1cccc(C2CC(c3cccs3)=NN2C(=O)CSC2=NCCS2)c1OC (stereo unspecified) | – | inactive
CCOc1ccc(NC(=O)CCCCCN2C(=O)[C@@H]3Cc4ccccc4CN3C2=O)cc1 | – | inactive
CCCC(=O)N1CCN(c2nnc(-c3ccc(C)cc3)c3ccccc23)CC1 | – | inactive
CC1CCCN(CCCNC(=O)CN2C(=O)COc3ccc(S(=O)(=O)N4CCOCC4)cc32)C1 (stereo unspecified) | – | inactive
Cc1ccc(OCC(=O)Nc2ccc(N3CCN(C(=O)c4ccco4)CC3)cc2)c(C)c1 | – | inactive
COc1cc(Nc2nc3ccc(Cl)cc3n3cnnc23)cc(OC)c1OC | – | inactive
CCC(CC)c1nnc(NC(=O)C2CCN(C(=O)c3ccco3)CC2)s1 | – | inactive
COc1ccc(N2CCN(C(=O)[C@@H](NC(=O)c3cc(OC)cc(OC)c3)C(C)C)CC2)cc1 | – | inactive
O=C(c1ccco1)N1CCN(Cc2cccc(C(F)(F)F)c2)CC1 | – | inactive
CCCCC(=O)Nc1ccccc1N1CCN(c2ccc(F)cc2)CC1 | – | inactive
COc1ccc(-c2cc(C(=O)N3CCN(Cc4ccc5c(c4)OCO5)CC3)on2)cc1OC | – | inactive

SMILES | Potency | activity change, negative = inhibition
Cc1c(C)c2ccc(OCC(=O)N3CCN(c4cccc(Cl)c4)CC3)cc2oc1=O | – | inactive
Cc1ccc(-c2noc(C3CCCN(C(=O)c4cccc(Cl)c4)C3)n2)o1 (stereo unspecified) | – | inactive
Cc1ccc(Cn2c(=N)c(S(=O)(=O)c3ccc(C)cc3)cc3c(=O)n4ccccc4nc32)cc1 | – | inactive
CCc1ccccc1N(CC(=O)NCC1CCCO1)C(=O)CCC(=O)Nc1nccs1 (stereo unspecified) | – | inactive
Cc1ccc(OCC(=O)NC(C)c2ccccc2)cc1C (stereo unspecified) | – | inactive
CCOC(=O)N1CCN(Cc2nc3cc(NC(=O)CC)ccc3n2CC)CC1 | – | inactive
Cc1ccc2sc(N(CCN(C)C)C(=O)/C=C/c3cccs3)nc2c1C | – | inactive
COc1ccc(C(=O)NC2CCN(C(=O)Nc3ccc(F)cc3)CC2)cc1 | – | inactive
CNC(=O)c1sc(Nc2ccc(OCc3ccccc3)cc2)nc1C | – | inactive
N#Cc1ccccc1S(=O)(=O)N1CCN(C(=O)c2cc(-c3ccccc3)nn2-c2ccccc2)CC1 | – | inactive
COc1cc(C(=O)NCc2ccncc2)cc(Br)c1OCc1ccccc1 | – | inactive
COc1ccc(N2CCN(S(=O)(=O)CCNC(=O)C34CC5CC(CC(C5)C3)C4)CC2)cc1 | – | inactive
CC(C)c1ccc(S(=O)(=O)N2CCN(C(=O)c3ccc(N4CCCC4)c([N+](=O)[O-])c3)CC2)cc1 | – | inactive
COc1ccc(NC(=O)c2sc3nc(C)nc(N4CCN(c5ccccn5)CC4)c3c2C)c(OC)c1 | – | inactive
OC(CNCCc1ccc(Cl)cc1Cl)COc1ccccc1 (stereo unspecified) | – | inactive
CCOc1ccc(NC(=O)CN2CCN(CC(=O)Nc3ccc(OC)cc3)CC2)cc1 | – | inactive
COc1cc(/C=C/C(=O)N2CCc3ccccc3C2)cc(OC)c1OC | – | inactive
O=C(CNc1cccc(S(=O)(=O)N2CCCCC2)c1)Nc1ccccc1F | – | inactive
Cc1ccc(C)c(NC(=O)c2cc(-c3cc(C)cc(C)c3O)n[nH]2)c1 | – | inactive
CCc1ccc(NC(=O)CN2CCC(C(=O)c3ccc(OC)cc3)CC2)cc1 | – | inactive
COc1ccc2c3c(c(=O)oc2c1)C1O[C@](CCCCN2C(=O)c4ccccc4C2=O)(Cc2c1ccc1ccccc21)O3 | – | -13% [at 11.5 µM]
COc1ccc2[nH]c(=O)c(CN(Cc3cccnc3)S(=O)(=O)c3ccccc3F)cc2c1 | – | inactive
C=CCNc1nc(N)c([N+](=O)[O-])c(NC2CCCCC2)n1 | – | inactive
CCC(=O)c1cn(CCOc2ccccc2OC)c2ccccc12 | – | inactive
CS(=O)(=O)Nc1cccc(C2=NN(C(=O)c3cccc(F)c3)C(c3cccs3)C2)c1 (stereo unspecified) | – | inactive
CN(CC1CCCN(CCc2cccc(C(F)(F)F)c2)C1)C(=O)c1ccc2nc[nH]c2c1 (stereo unspecified) | – | inactive

SMILES | Potency | activity change, negative = inhibition
CCC(C(=O)OC)n1cnc2scc(-c3ccc(C)cc3)c2c1=O (stereo unspecified) | – | inactive
COc1cccc(CNC(=O)Cn2c(=O)oc3cc(S(=O)(=O)N4CCCCC4)ccc32)c1 | – | inactive
C=CCc1cccc(/C=N/NC(=O)COc2ccc(-n3cnnn3)cc2)c1O | – | inactive
COc1ccc(Cc2n[nH]c(=S)n2NC(=O)Nc2ccc(C)cc2)cc1 | 25.1 µM (active) | –
Cc1ccc(CN2CCC(n3nccc3NC(=O)CCCc3ccccc3)CC2)o1 | – | inactive
Cc1ccc(CS(=O)Cc2ccc(C(=O)N3CCOCC3)o2)cc1 (stereo unspecified) | – | inactive
COc1ccc2c(C)c(CCC(=O)NC3CC3)c(=O)oc2c1C | – | inactive
C[C@H]1[C@H]2c3nc4ccccc4n3C[C@H]1ON2C1CCCCC1 | – | inactive
O=C(Nc1ccccc1N1CCCC1)c1ccc2ccccc2c1 | – | inactive
Cc1cc2oc(=O)cc(CN(C)Cc3ccc(OC(F)F)cc3)c2cc1Cl | – | inactive
COC(=O)c1cc(S(=O)(=O)Nc2ccc(C)c(F)c2)c[nH]1 | – | inactive
Cc1[nH]c(C)c(S(=O)(=O)N2CCN(c3cccc(C(F)(F)F)c3)CC2)c1C(=O)N1CCCC1 | – | inactive
COc1cccc(NC(=O)Cn2cnc3sc(C)c(S(=O)(=O)N4CCN(C)CC4)c3c2=O)c1 | 31.6 µM (active) | –
Cc1nc2nc(SCC(=O)Nc3cccc(F)c3)[nH]c2cc1Br | – | inactive
CCCn1c(C2CCCN2c2nc(-c3ccc(OC)cc3)cs2)nc2ccccc21 (stereo unspecified) | – | inactive
COc1cc(C(=O)NCC2(c3ccccc3)CCCC2)ccc1OC(C)C | – | inactive
CCOC(=O)C1(CCOc2ccccc2)CCN(Cc2cc(OC)cc(OC)c2)CC1 | – | inactive
CCOc1ccc(NC(=O)c2nc(SCC)ncc2Cl)cc1 | – | inactive
CCOCCCn1c(SCC(=O)Nc2cc(OC)ccc2OC)nc2ccccc2c1=O | – | inactive
CCCCN(CCCC)CCCNC(=O)CN1C(=O)COc2ccc(S(=O)(=O)N3CCC(C)CC3)cc21 | – | inactive
CC(=O)c1ccc(NC(=O)c2sc3nc4n(c(=O)c3c2C)CCCCC4)cc1 | – | inactive
Cc1nnc(NC(=O)C(c2ccccc2)c2ccccc2)s1 | – | inactive
CCCCn1c(-c2cccc(C)c2)nc2cc3[nH]c(=O)c(C(C)C)nc3cc21 | – | inactive
O=C(c1ccccc1)N1CCC(CC2CC(c3ccc(Cl)cc3)=NO2)(C(=O)NCC2CCCCC2)CC1 (stereo unspecified) | – | inactive
Cc1cccc(C(=O)N2CCCC(Nc3ccc(C(C)C)cc3)C2)n1 (stereo unspecified) | – | inactive
CC1CCN(C(=S)NC(=O)c2ccccc2Br)CC1 | – | inactive

SMILES | Potency | activity change, negative = inhibition
Cc1cc(=O)oc2c(C)c(OC(C)C(=O)NC3CCN(Cc4ccccc4)CC3)ccc12 (stereo unspecified) | – | inactive
CC1C(=O)Nc2ccc(S(=O)(=O)N3CCN(c4ccccc4F)CC3)cc2NC1=O (stereo unspecified) | – | inactive
COc1cc(C(=O)NCc2cc3cc(Cl)ccc3n2C)cc(OC)c1OC | – | inactive
CCOc1ccc(N(CC(=O)NCCc2ccc(F)cc2)S(=O)(=O)c2ccccc2)cc1 | – | inactive
CCN1CCN(c2sc(S(C)(=O)=O)nc2S(=O)(=O)c2ccc(Cl)cc2)CC1 | – | inactive
CCOc1ccc(NC(=O)C2CCN(C(=O)N3CCOc4ccccc43)CC2)cc1 | – | inactive
COc1ccccc1CCNS(=O)(=O)c1cn(C)nc1C | – | inactive
CC(=O)N1CCC(C(=O)OCc2ccc(Cl)cc2)(c2ccccc2)CC1 | – | inactive
Cc1cc(=O)oc2c3c(cc(OCC(=O)NCc4ccccn4)c12)OC(C)(C)CC3 | – | inactive
COc1cccc(C(=O)Nc2ccc(N3CCN(C(=O)c4ccco4)CC3)cc2)c1 | – | inactive
Cc1ccc(S(=O)(=O)N2CCN=C2SCc2c(F)cccc2Cl)cc1 | – | inactive
Cc1cnc(C)c(N2CCN(C(=O)C3CCC(=O)N(CCc4cccc(F)c4)C3)CC2)n1 (stereo unspecified) | – | inactive
CC(=O)N1CCN(c2ccccc2NC(=S)NC(=O)c2cc3ccccc3o2)CC1 | – | inactive
COc1ccc(NS(=O)(=O)c2cc(C(=O)Nc3ccccc3C(=O)O)ccc2C)cc1 | – | inactive
Cc1[nH]c2ccccc2c1C(=O)CN1CC(C)CC(C)C1 (stereo unspecified) | – | inactive
O=C(c1ccccc1)N1N=C(c2ccccc2O)CC1c1ccc(Br)cc1 (stereo unspecified) | – | inactive
O=C(C1CCCN(S(=O)(=O)c2ccccc2)C1)N1CCN(c2ccc(F)cc2)CC1 (stereo unspecified) | – | inactive
CCn1c(=S)sc2c(=O)n(CC(=O)Nc3cccc(Br)c3)c(C)nc21 | – | inactive
COc1cccc(NC(=O)C2CCCN(c3ncnc4c3nc3n4CCCCC3)C2)c1 (stereo unspecified) | – | inactive
CC(=O)N1c2ccc(S(=O)(=O)NCCC(=O)N(C)C3CCCCC3)cc2CC1C (stereo unspecified) | – | inactive
CC(C)c1ccc(NC(=O)C2CCCN(S(=O)(=O)c3cccnc3)C2)cc1 (stereo unspecified) | – | inactive
Cc1ccc(-c2ccc(=O)n(Cc3ccc(F)cc3Cl)n2)cc1 | – | inactive
Cc1ccccc1N1CCN(S(=O)(=O)c2ccc3ccccc3c2)CC1 | – | inactive
